PubChem BioAssay

experiment: probe aWnt5a binding to arrayed compounds – biochemical, biotinylated probe, 635/667 nm fluorescence, primary screen (AID 1113); conditions: small-molecule microarray, higher = more signal;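 note: score merges 667 nm fluorescence intensity with signal-to-noise per printed feature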

Compound	composite z-score
CO[C@H]1COC(=O)[C@@H](C)COC(=O)[C@H](Cc2ccccc2)NC(=O)CC=C[C@H]1C	-0.135
C=CCC(OC(C)=O)[C@@H]1[C@@H](N(Cc2cccc3ccccc23)C(=O)c2ccc(C)cc2)c2cc(OCCCO)ccc2N1C(=O)c1ccc(-c2ccccc2)cc1 (stereo partly drawn)	-0.135
CC(C)[C@H]1NC(=O)[C@@]23C(=O)N[C@@H](Cc4ccccc4)C2[C@H](C)[C@@]2(C)O[C@H]2C3/C=C/C/C=C\CNC(=O)[C@H](C)NC1=O (stereo partly drawn)	-0.284
CO[C@H]1COC(=O)[C@@H](Cc2ccccc2)NC(=O)[C@@H](C)COC(=O)CC=C[C@@H]1C	-0.133
CN1CCC(CCCO)=CC1C1CC1 (stereo not drawn)	-0.172
CC(C)[Si]1(C(C)C)OCc2cc(C3CC3)nc(-c3ccccc3)c21	-0.15
O=C1c2ccccc2[C@](Cc2ccccc2I)(C(=O)O)[C@H](c2ccc(CO)cc2)N1C1CCCCC1	-0.0203
C[C@@H]1NC(=O)CC=C[C@@H](C)[C@@H]2C=C[C@H](O)[C@@H](COC(=O)[C@H](C)NC(=O)CC=C[C@@H](C)[C@@H]3C=C[C@H](O)[C@@H](COC1=O)O3)O2	-0.172
C=CCc1cccc([C@@H]2[C@@H](C)CC[C@H]3C(=O)N4[C@H](c5cccc(CC=C)c5)[C@@H](C)CC[C@H]4C(=O)N23)c1	0.0893
C=CC[C@@]12N=C(c3ccc(OCCCO)cc3)O[C@@H]1c1ccccc1CN(Cc1ccccc1)C2=O	-0.0403
COc1ccc([C@H]2C[C@H]3C(Br)=C[C@]2(OC)C(=O)[C@]32CO2)cc1	-0.113
C=CCOC(=O)[C@@H]1[C@H]2C(=O)O[C@H](c3ccccc3)[C@H](c3ccccc3)N2[C@H](c2ccc(OCCOC(=O)[C@H]3C[C@H]4C(=O)N5CCC[C@H]5C(=O)N4[C@H]3c3ccc(O)cc3)cc2)[C@@]12C(=O)Nc1ccccc12	0.0047
CC(=O)NCCCC[C@@H]1NC(=O)[C@@H]2C[C@H](C(=O)NCc3ccc(F)cc3)[C@H](c3cccc(OCCO)c3)N2C1=O	-0.0836
O=C(CS)NCCCCCNC(=O)[C@H]1C[C@H]2C(=O)N3CCC[C@H]3C(=O)N2[C@H]1c1ccc(O)cc1	-0.197
C=C(COC)/C(=C/C[C@H](OC(C)=O)c1ccc(OCCO)cc1)c1cnc2ccccc2c1	-0.001
COc1cc([C@@H]2N[C@H](C(=O)O)Cc3c2[nH]c2ccccc32)cc(OC)c1OC	-0.0328
C=CC[C@@]1(C(=O)N2CCOCC2)N=C(c2ccc(OCCCO)cc2)O[C@@H]1c1ccccc1	-0.166
COCCOC(=O)N1C(=O)[C@@]2(c3cc(C#CC4=CCCCC4)ccc31)[C@H](c1ccc(O)cc1)N1[C@H](c3ccccc3)[C@H](c3ccccc3)OC(=O)[C@H]1[C@@H]2C(=O)N1CCCCCCC1	-0.0732
COCCOC(=O)N1C(=O)[C@@]2(c3cc(C#CC4=CCCCC4)ccc31)[C@H](C(=O)NC[C@H](O)c1ccccc1)[C@H]1C(=O)O[C@H](c3ccccc3)[C@H](c3ccccc3)N1[C@@H]2c1ccccc1OCCO	0.0246
C=CC[C@]1(C(=O)NCC(O)CO)N=C(c2ccc(OCCCO)cc2)O[C@H]1c1ccccc1 (stereo partly drawn)	-0.0286
C=CCC(OC(C)=O)[C@@H]1[C@@H](N(Cc2cc3ccccc3o2)C(=O)c2ccc(C)cc2)c2cc(OCCCO)ccc2N1C(=O)c1ccc2ccccc2n1 (stereo partly drawn)	-0.148
CC(C)NC(=O)[C@@]1(Cc2ccccc2I)c2ccccc2C(=O)N(C2CCCCC2)[C@H]1c1ccc(CO)cc1	-0.0792
C=C[C@H](OC)[C@@H](OC(=O)Nc1ccc(SC)cc1)c1ccc(OC)c(O)c1	-0.176
CCc1cccc(NC(=O)O[C@H]2[C@H](OC(=O)Nc3ccccc3)[C@@H](OC(=O)Nc3ccccc3)[C@@H](OC)O[C@@H]2CO)c1	0.0267
COCCOC(=O)N1C(=O)[C@@]2(c3cc(C#CCC(C(=O)OC)C(=O)OC)ccc31)[C@H](C(=O)N1CCN(c3ncccn3)CC1)[C@H]1C(=O)O[C@H](c3ccccc3)[C@H](c3ccccc3)N1[C@@H]2c1ccc(O)cc1	0.0077
COc1ccc(-c2cc3c(c(-c4ccccc4)n2)[Si](C(C)C)(C(C)C)O[C@H]3c2ccccc2)cn1	-0.0512
CCC(=O)[C@]12O[C@@]3([C@@H]4C(=O)OCC[C@@H]41)N(Cc1ccccc1)C(C)=C(C(=O)OC)[C@@H](c1ccccc1)N3C2=O	-0.16
CO[C@@H]1COC(=O)[C@H](C)NC(=O)CC=C[C@@H](C)[C@H](NS(=O)(=O)c2ccc(C)cc2)COC(=O)CC=C[C@@H]1C	-0.0718
